Inconclusive results are not listed. Entries that show only a call come without a potency. Calls of active or inactive are those of the source. Calls follow the shape of the dose curve; as a rule, active = well fitted inhibition curve with a large enough effect in the repeat runs; inconclusive = weak or mixed curves, or effect the other way; inactive = no such curve, though single readings can be large or run the other way.
Molecular target: Androgen receptor (Homo sapiens) (UniProt P10275)
Assay: qHTS assay to identify small molecule antagonists of the androgen receptor (AR) signaling pathway using the MDA cell line (AID 743042; also: nearly all actives have a fitted effect of over 55% in size)
Conditions: MDA-kb2 AR-luc, MMTV luciferase, R1881 antagonist, 16 h; series mostly up to 70.3 µM
Procedure, shortened: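 MDA-kb2 cells (human breast carcinoma, stably carrying an MMTV-luciferase reporter responsive to AR and GR) were plated at 3,000 cells/well and preincubated 5 hr at 37C, then given compound plus R1881 agonist for 16 h. ONE-Glo luminescence was read.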
Potency is read from the fitted curve at half-maximal effect.

Chain of Androgen receptor (Homo sapiens) (P10275 whole entry, looked up): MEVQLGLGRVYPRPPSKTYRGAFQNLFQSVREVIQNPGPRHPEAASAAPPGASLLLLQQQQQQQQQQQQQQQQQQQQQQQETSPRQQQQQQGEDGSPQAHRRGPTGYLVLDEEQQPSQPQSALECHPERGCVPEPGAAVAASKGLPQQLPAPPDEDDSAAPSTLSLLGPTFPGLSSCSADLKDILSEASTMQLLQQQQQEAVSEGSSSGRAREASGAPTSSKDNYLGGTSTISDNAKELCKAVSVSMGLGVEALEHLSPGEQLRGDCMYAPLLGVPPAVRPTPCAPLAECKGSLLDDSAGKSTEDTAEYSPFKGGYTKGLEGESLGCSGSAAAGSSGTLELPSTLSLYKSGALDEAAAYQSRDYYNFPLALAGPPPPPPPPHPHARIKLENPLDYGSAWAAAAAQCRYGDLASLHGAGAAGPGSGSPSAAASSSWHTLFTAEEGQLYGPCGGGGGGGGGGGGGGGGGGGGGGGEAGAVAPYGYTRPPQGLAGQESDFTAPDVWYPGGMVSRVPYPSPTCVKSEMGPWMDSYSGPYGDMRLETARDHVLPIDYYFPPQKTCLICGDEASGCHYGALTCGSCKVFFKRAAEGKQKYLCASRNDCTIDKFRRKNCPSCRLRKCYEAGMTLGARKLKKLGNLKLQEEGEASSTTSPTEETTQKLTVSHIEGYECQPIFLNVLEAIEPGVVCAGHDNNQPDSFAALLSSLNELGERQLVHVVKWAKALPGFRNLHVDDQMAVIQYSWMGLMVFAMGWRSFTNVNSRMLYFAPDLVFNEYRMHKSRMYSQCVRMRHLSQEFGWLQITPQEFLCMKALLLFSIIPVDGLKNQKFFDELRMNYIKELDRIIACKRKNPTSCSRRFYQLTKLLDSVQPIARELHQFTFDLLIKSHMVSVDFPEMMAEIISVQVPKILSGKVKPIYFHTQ

Row | Compound | Potency
1 | CCCCNC(=O)NCCCC | inactive
2 | CC(=O)CC(C)C | inactive
3 | CCSC(=O)N(CC(C)C)CC(C)C | inactive
4 | N=C(N)c1ccc2cc(OC(=O)c3ccc(N=C(N)N)cc3)ccc2c1 | inactive
5 | O=C1CC2CC1C1CCCC21 (stereo unspecified) | inactive
6 | CCN1CCC[C@H]1CNC(=O)c1cc(S(N)(=O)=O)ccc1OC | inactive
7 | CC(=O)OCC(CCn1cnc2cnc(N)nc21)COC(C)=O | inactive
8 | CCn1ccnc1CC1COc2ccccc2O1 (stereo unspecified) | inactive
9 | CC(C)(CC(=O)O)C(=O)O | inactive
10 | CC(C)(c1ccc(O)cc1)c1ccc(O)cc1 | 59.2 µM (active)
11 | C=C(C)C(=O)OCCCCCCCC(C)C | inactive
12 | ClC(Cl)(Br)Br | inactive
13 | CC(C)(O)C(=O)c1ccccc1 | inactive
14 | CC(=O)Nc1ccc(S(N)(=O)=O)cc1 | inactive
15 | O=C(O)COc1nn(Cc2ccccc2)c2ccccc12 | inactive
16 | CCCCOCCOCCOCc1cc2c(cc1CCC)OCO2 | inactive
17 | CC1(C)C(O)C(C)(C)C1O (stereo unspecified) | inactive
18 | NC(=O)COCCN1CCN(C(c2ccccc2)c2ccc(Cl)cc2)CC1 (stereo unspecified) | inactive
19 | COc1ccc2c(c1)c(CC(=O)OCC(=O)O)c(C)n2C(=O)c1ccc(Cl)cc1 | inactive
20 | OC1CCCCC1c1ccccc1 (stereo unspecified) | inactive
21 | O=S(O)CO | inactive

Reference: PubChem BioAssay (Tox21)
